Data published in PubChem BioAssay (Tox21).
Active and inactive are the calls of the source. Unless noted, the call rests on the fitted dose curve; in most records, active means well fitted curve in the direction sought with a large enough effect in the repeat runs; inconclusive means weak or mixed curves; inactive means no such curve, though single readings can be large; an effect the other way counts as inactive or inconclusive.

Tests used:
[1] = qHTS assay to identify small molecule antagonists of the glucocorticoid receptor (GR) signaling pathway - cell viability counter screen (AID 720693); further: nearly all actives have a fitted effect of over 55% in size; further: potency means the concentration at half of the fitted maximal effect
[2] = qHTS assay for identifying genotoxic compounds that show differential cytotoxicity against isogenic chicken DT40 cell lines with known DNA damage response pathways - Rev3 mutant cell line (AID 743014); further: nearly all actives have a fitted effect of over 55% in size; further: potency means the concentration at half of the fitted maximal effect
[3] = qHTS assay for identifying genotoxic compounds that show differential cytotoxicity against isogenic chicken DT40 cell lines with known DNA damage response pathways - Rad54/Ku70 mutant cell line (AID 743015); further: nearly all actives have a fitted effect of over 60% in size; further: potency means the concentration at half of the fitted maximal effect
[4] = qHTS assay to identify small molecule antagonists of the androgen receptor (AR) signaling pathway - cell viability counter screen (AID 743033; further: nearly all actives have a fitted effect of over 45% in size; further: potency means the concentration at half of the fitted maximal effect)
[5] = qHTS assay to identify small molecule antagonists of the androgen receptor (AR) signaling pathway using the MDA cell line - cell viability counter screen (AID 743041; further: nearly all actives have a fitted effect of over 45% in size; further: potency means the concentration at half of the fitted maximal effect)
Method in brief: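 In this qHTS counter assay, fluorescence intensity after CellTiter-Fluor addition indicated viability of MDA-kb2 AR-luc cells given compounds and R1881 for 16 h at 37C.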

[6] = qHTS assay to identify small molecule antagonists of the thyroid receptor (TR) signaling pathway - cell viability counter screen (AID 743064); further: nearly all actives have a fitted effect of over 50% in size; further: potency means the concentration at half of the fitted maximal effect
Method in brief: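 In rat pituitary GH3.TRE-Luc reporter cells co-exposed to compound and 1 nM T3 for 23.5 h, cytotoxicity was assessed with CellTiter-Fluor in the same wells, read by fluorescence.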

[7] = qHTS assay to identify small molecule antagonists of the thyroid receptor (TR) signaling pathway (AID 743065); further: nearly all actives have a fitted effect of over 55% in size; further: potency means the concentration at half of the fitted maximal effect
Method in brief: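 GH3.TRE-Luc rat pituitary cells carrying two TR response elements driving luciferase were plated for 4 h, given compound plus 1 nM T3 (final), and incubated 23.5 h at 37 C. ONE-Glo luminescence measured reporter inhibition; CellTiter-Fluor fluorescence tracked cytotoxicity.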

[8] = tested on: thyroid hormone receptor (rat, GH3 cells); experiment: qHTS assay to identify small molecule agonists of the thyroid receptor (TR) signaling pathway (AID 743066; calls by dose curve)
[9] = target: Estrogen receptor (Homo sapiens) (UniProt P03372); experiment: qHTS assay to identify small molecule antagonists of the estrogen receptor alpha (ER-alpha) signaling pathway (AID 743069; active means well fitted curve in the direction sought with a large enough effect in the signal ratio in the repeat runs, not every such curve was filed as active; inconclusive means weak or mixed curves, or effect the other way; inactive means no such curve, though single readings can be large or run the other way; the % refers to the signal ratio; further: potency means the concentration at half of the fitted maximal effect)
Method in brief: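 A 17beta-estradiol challenge was applied right after compound transfer to ER-alpha-UAS-bla HEK293 cells previously kept in charcoal-stripped serum. Plates stood 18 hr at 37C and 5% CO2; fluorescence was read following 2 hr FRET substrate loading at room temperature.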

[10] = qHTS assay to identify small molecule antagonists of the estrogen receptor alpha (ER-alpha) signaling pathway - cell viability counter screen (AID 743074; calls by dose curve;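 further: HEK293 cells carrying ER-alpha-UAS-bla reporter stimulated with 17beta-estradiol; nearly all actives have a fitted effect of over 45% in size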; further: potency means the concentration at half of the fitted maximal effect)
[11] = target: Estrogen receptor (Homo sapiens) (UniProt P03372); experiment: qHTS assay to identify small molecule agonists of the estrogen receptor alpha (ER-alpha) signaling pathway (AID 743075; calls by dose curve;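 further: HEK293 GripTite cells with ER-alpha and UAS-driven beta-lactamase reporter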; further: potency means the concentration at half of the fitted maximal effect); conditions: HEK293 ER-alpha-UAS-bla, beta-lactamase FRET ratio, 18 h; activation: at 70.1 µM (top of the series)
[12] = target: Estrogen receptor (Homo sapiens) (UniProt P03372); experiment: qHTS assay to identify small molecule agonists of the estrogen receptor alpha (ER-alpha) signaling pathway using the BG1 cell line (AID 743079); conditions: BG1Luc4E2 cells, ERE-luciferase agonist, 22 h; further: nearly all actives have a fitted effect of over 20% in size
[13] = qHTS assay to identify small molecule antagonists of the estrogen receptor alpha (ER-alpha) signaling pathway using the BG1 cell line - cell viability counter screen (AID 743081);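 further: compound given together with 17beta-estradiol as the ER stimulus; nearly all actives have a fitted effect of over 45% in size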; further: potency means the concentration at half of the fitted maximal effect
[14] = qHTS assay for identifying genotoxic compounds that show differential cytotoxicity against isogenic chicken DT40 cell lines with known DNA damage response pathways - wild type cell line (AID 743012); further: nearly all actives have a fitted effect of over 60% in size; further: potency means the concentration at half of the fitted maximal effect
Method in brief: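 Viability of DNA repair-proficient chicken DT40 cells was assessed by CellTiter-Glo luminescence following 40 h compound exposure at 37 C/5% CO2.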

Aromatase (Homo sapiens) = Aromatase (Homo sapiens) (UniProt P11511); experiment: qHTS assay to identify aromatase inhibitors (AID 743083); further: nearly all actives have a fitted effect of over 55% in size; further: potency means the concentration at half of the fitted maximal effect
[15] = qHTS assay to identify aromatase inhibitors - cell viability counter screen (AID 743084); further: potency means the concentration at half of the fitted maximal effect
[16] = target: Androgen receptor (Homo sapiens) (UniProt P10275); experiment: qHTS assay to identify small molecule agonists of the androgen receptor (AR) signaling pathway using the MDA cell line (AID 743040; further: nearly all actives have a fitted effect of over 20% in size; further: potency means the concentration at half of the fitted maximal effect)
Method in brief: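 Cell-based luciferase reporter: MDA-kb2, MMTV promoter (AR + GR response elements). 16 h compound exposure at 37C; ONE-Glo, 30 min RT, luminescence.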

[17] = qHTS assay to identify small molecule antagonists of the estrogen receptor alpha (ER-alpha) signaling pathway using the BG1 cell line (AID 743080; calls by dose curve;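 further: BG1 cells stimulated with 17beta-estradiol alongside compound; nearly all actives have a fitted effect of over 25% in size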; further: potency means the concentration at half of the fitted maximal effect)
Method in brief: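 BG1-Luc-4E2 cells (endogenous full-length ER-alpha, 4xERE luciferase) hormone-starved 5 days in charcoal-stripped FBS, plated 4,000/well for 24 h, then compound plus 17beta-estradiol for 21.5 h at 37 C; ONE-Glo luminescence read.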

[18] = target: Androgen receptor (Homo sapiens) (UniProt P10275); experiment: qHTS assay to identify small molecule antagonists of the androgen receptor (AR) signaling pathway using the MDA cell line (AID 743042; further: nearly all actives have a fitted effect of over 55% in size; further: potency means the concentration at half of the fitted maximal effect)
Method in brief: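 MDA-kb2 cells (human breast carcinoma, stably carrying an MMTV-luciferase reporter responsive to AR and GR) were plated at 3,000 cells/well and preincubated 5 hr at 37C, then given compound plus R1881 agonist for 16 h. ONE-Glo luminescence was read.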

[19] = target: Androgen receptor (Homo sapiens) (UniProt P10275); experiment: qHTS assay to identify small molecule antagonists of the androgen receptor (AR) signaling pathway (AID 743035; active means well fitted inhibition curve with a large enough effect in the signal ratio in the repeat runs, not every such curve was filed as active; inconclusive means weak or mixed curves, or effect the other way; inactive means no such curve, though single readings can be large or run the other way; the % refers to the signal ratio; further: potency means the concentration at half of the fitted maximal effect)
Method in brief: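 Reporter HEK293 cells were exposed to compounds and R1881 overnight (16 h, 37C); beta-lactamase activity was then quantified by FRET fluorescence.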
On the % scale 0 is the no-effect control and ±100 the full control effect.

Sequence of Aromatase (Homo sapiens) (P11511 whole entry, looked up): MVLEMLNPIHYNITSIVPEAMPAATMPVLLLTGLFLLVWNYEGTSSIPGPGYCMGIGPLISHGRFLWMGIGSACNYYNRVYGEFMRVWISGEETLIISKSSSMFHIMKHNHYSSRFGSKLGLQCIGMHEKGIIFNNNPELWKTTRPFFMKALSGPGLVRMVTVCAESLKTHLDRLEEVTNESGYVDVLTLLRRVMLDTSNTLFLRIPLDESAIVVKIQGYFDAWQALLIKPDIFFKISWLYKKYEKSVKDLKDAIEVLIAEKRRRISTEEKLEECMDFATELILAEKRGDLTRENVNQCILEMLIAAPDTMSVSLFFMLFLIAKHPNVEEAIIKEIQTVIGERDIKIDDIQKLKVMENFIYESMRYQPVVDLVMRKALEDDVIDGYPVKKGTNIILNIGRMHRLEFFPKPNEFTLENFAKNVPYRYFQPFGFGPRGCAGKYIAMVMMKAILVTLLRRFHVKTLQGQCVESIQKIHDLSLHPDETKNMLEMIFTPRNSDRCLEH
Sequence of Androgen receptor (Homo sapiens) (P10275 whole entry, looked up): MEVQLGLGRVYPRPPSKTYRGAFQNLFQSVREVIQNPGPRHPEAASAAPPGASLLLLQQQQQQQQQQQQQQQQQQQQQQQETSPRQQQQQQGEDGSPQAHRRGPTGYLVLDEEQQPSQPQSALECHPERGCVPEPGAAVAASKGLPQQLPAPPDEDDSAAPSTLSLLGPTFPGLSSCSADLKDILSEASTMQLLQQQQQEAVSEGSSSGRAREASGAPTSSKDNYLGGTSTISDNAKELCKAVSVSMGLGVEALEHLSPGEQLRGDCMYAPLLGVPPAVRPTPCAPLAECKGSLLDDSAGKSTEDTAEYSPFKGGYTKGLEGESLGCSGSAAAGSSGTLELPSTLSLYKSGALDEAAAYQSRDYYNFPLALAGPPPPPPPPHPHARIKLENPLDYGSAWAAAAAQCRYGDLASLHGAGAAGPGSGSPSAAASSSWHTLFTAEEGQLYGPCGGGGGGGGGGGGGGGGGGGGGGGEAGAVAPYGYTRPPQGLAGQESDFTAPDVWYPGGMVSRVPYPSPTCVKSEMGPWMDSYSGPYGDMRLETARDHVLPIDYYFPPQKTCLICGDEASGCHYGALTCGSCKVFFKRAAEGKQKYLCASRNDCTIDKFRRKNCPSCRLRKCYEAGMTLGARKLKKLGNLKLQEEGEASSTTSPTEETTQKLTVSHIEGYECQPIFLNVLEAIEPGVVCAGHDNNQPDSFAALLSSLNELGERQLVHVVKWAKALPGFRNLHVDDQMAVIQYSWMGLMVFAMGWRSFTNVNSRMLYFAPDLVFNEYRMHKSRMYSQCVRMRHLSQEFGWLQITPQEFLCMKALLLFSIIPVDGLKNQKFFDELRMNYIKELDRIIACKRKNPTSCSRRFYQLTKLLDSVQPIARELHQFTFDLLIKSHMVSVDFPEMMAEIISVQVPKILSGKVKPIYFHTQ
Sequence of Estrogen receptor (Homo sapiens) (P03372 whole entry, looked up): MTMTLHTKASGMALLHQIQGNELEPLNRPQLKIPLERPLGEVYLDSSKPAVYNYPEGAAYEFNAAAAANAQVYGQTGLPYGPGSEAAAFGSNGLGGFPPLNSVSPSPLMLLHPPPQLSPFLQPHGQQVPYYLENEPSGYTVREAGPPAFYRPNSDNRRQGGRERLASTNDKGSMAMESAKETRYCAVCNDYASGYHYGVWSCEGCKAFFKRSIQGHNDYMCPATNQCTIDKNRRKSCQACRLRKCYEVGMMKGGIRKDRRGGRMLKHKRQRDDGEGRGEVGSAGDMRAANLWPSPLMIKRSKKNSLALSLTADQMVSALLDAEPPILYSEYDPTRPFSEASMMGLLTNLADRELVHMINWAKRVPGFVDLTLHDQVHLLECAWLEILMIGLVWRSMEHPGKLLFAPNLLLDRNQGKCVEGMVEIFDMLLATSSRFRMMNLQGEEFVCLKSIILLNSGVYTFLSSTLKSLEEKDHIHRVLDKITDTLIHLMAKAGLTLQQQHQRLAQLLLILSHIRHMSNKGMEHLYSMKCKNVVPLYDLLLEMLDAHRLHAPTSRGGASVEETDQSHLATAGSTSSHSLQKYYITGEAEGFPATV

O=c1cccccc1O
inactive: Potency [1] | Potency [5] | Potency [8] | Potency [9] | Potency [10] | Potency [11] | activation ([12]; at 95 µM (top of the series)) -8.54% | Potency [13]
active: Potency [2] 27.8 µM | Potency [3] 55.5 µM | Potency [4] 44.5 µM | Potency [6] 19.7 µM | Potency [7] 17.6 µM

Clc1ccc2n[nH]nc2c1
inactive: Potency [1] | Potency [14] | Potency [4] | Potency [6] | Potency [7] | Potency [8] | Potency [10] | Potency [13] | Potency (Aromatase (Homo sapiens)) | Potency [15]

CCCCN1CCCC[C@H]1C(=O)Nc1c(C)cccc1C
inactive: Potency [1] | Potency [2] | Potency [3] | Potency [4] | Potency [16] | Potency [5] | Potency [6] | Potency [7] | Potency [8] | Potency [9] | Potency [10] | Potency [11] | activation ([12]; at 70.3 µM (top of the series)) -9.26% | Potency [17] | Potency [13] | Potency (Aromatase (Homo sapiens)) | Potency [15]

CC(C)=CCOc1ccc(/C=C/C(=O)c2ccc(OCC=C(C)C)cc2OCC(=O)O)cc1
inactive: Potency [1] | Potency [14] | Potency [4] | Potency [16] | Potency [18] | Potency [10] | Potency [11] | activation ([12]; at 70.3 µM (top of the series)) -17.4% | Potency [17] | Potency [13] | Potency (Aromatase (Homo sapiens)) | Potency [15]
active: Potency [7] 26.6 µM | Potency [9] 16.9 µM [inconclusive]

CC(C)C(C)(C)C(C)(C)C(C)(C)S
inactive: Potency [1] | Potency [14] | Potency [16] | Potency [5] | Potency [18] | Potency [8] | Potency [9] | Potency [11] | activation ([12]; at 70.3 µM (top of the series)) 4.61% | Potency [17] | Potency [13]

Cc1cc(C2CCCCC2)n(O)c(=O)c1
active: Potency [2] 1.14 µM | Potency [3] 2.54 µM | Potency [6] 2.54 µM | Potency [7] 2.27 µM | Potency [9] 2.88 µM [inhibitor] | Potency [17] 9.02 µM | Potency [15] 12.7 µM
inactive: Potency [1] | Potency [4] | Potency [5] | Potency [11] | Potency [13]

CC1=NC(C)OC1C (stereo not drawn)
inactive: Potency [1] | Potency [2] | Potency [3] | Potency [4] | Potency [16] | Potency [5] | Potency [6] | Potency [7] | Potency [8] | Potency [10] | Potency [11] | Potency [17] | Potency [13] | Potency (Aromatase (Homo sapiens)) | Potency [15]

Clc1ccc2nsnc2c1NC1=NCCN1
active: Potency [16] 26.6 µM
inactive: Potency [1] | Potency [2] | Potency [3] | Potency [4] | Potency [19] | Potency [5] | Potency [18] | Potency [6] | Potency [7] | Potency [8] | Potency [9] | Potency [10] | Potency [11] | activation ([12]; at 70.3 µM (top of the series)) 1.06% | Potency [17] | Potency [13] | Potency (Aromatase (Homo sapiens)) | Potency [15]

C=CC(=O)OCC(CO)(COCC(COC(=O)C=C)(COC(=O)C=C)COC(=O)C=C)COC(=O)C=C
active: Potency [1] 4.31 µM | Potency [2] 0.428 µM | Potency [3] 0.303 µM | Potency [4] 3.84 µM | Potency [19] 1.93 µM | Potency [18] 1.07 µM | Potency [6] 1.52 µM | Potency [10] 21.6 µM | Potency [11] 10.8 µM [inconclusive] | Potency [13] 13.5 µM | Potency (Aromatase (Homo sapiens)) 2.4 µM | Potency [15] 1.7 µM
inactive: Potency [16]

Cc1onc(-c2c(Cl)cccc2Cl)c1C(=O)N[C@@H]1C(=O)N2[C@@H]1SC(C)(C)[C@@H]2C(=O)O
inactive: Potency [1] | Potency [14] | Potency [4] | Potency [16] | Potency [5] | Potency [18] | Potency [6] | Potency [8] | Potency [10] | Potency [13] | Potency (Aromatase (Homo sapiens)) | Potency [15]

O=c1[nH]cnc2nc[nH]c12
inactive: Potency [1] | Potency [2] | Potency [3] | Potency [4] | Potency [5] | Potency [6] | Potency [7] | Potency [8] | Potency [9] | Potency [10] | Potency [11] | activation ([12]; at 70.3 µM (top of the series)) 8.82% | Potency [17] | Potency [13] | Potency (Aromatase (Homo sapiens)) | Potency [15]

Oc1cc2ccccc2c2ccccc12
inactive: Potency [16]
active: Potency [1] 17.4 µM | Potency [14] 1.22 µM | Potency [4] 9.77 µM | Potency [18] 13.7 µM | Potency [6] 10.9 µM | Potency [7] 10.9 µM | Potency [10] 11 µM | Potency [11] 24.5 µM [fluorescent] | Potency (Aromatase (Homo sapiens)) 6.86 µM | Potency [15] 8.63 µM

On1ccccc1=S
inactive: Potency [1] | Potency [13]
active: Potency [2] 0.215 µM | Potency [3] 0.215 µM | Potency [4] 0.385 µM | Potency [5] 0.959 µM | Potency [6] 1.52 µM | Potency [7] 0.855 µM | Potency (Aromatase (Homo sapiens)) 0.382 µM | Potency [15] 0.539 µM
